Several values for one entry are separate records, joined by “and”; a condition that tells them apart may be missing. Identical values can stand only once. About 83,000 compounds went through this panel and 20% of them were active in at least one assay; those are over-represented in the sample as a whole.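 Cell lines were cultured in 96-well plates, exposed to a single compound concentration, and assessed for percent growth 48 hours later.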 A number with no mark means an inactive call. Activity calls are given as the source filed them. The calls were made as follows: active = growth percent below 10; inactive = the rest.
Each molecule was assayed on MDA-MB-468 breast (assay: NCI-60 one-dose screen, 48 h (100 = growth as untreated, 0 = no growth, -100 = all killed)). Conditions: 10 µM unless noted.

Row | Structure (SMILES) | growth
1 | C=C1C(=O)O[C@H]2[C@H]1CC/C(COC(=O)NCCCCCCCCNC(=O)OC/C1=C/CC[C@@]3(C)O[C@H]3[C@H]3OC(=O)C(=C)[C@@H]3CC1)=C\CC[C@@]1(C)O[C@@H]21 | -46.1% (active)
2 | O=C1Nc2c(ccc(Cl)c2Cl)/C1=C/c1ccc(F)cc1 | 51.9%
3 | N#Cc1c(-c2ccc(F)cc2)nc(N/N=C/c2cccc(O)c2)nc1N1CCOCC1 | 81.1%
4 | COc1ccc2c(c1)C(=O)c1c-2c(OCCCN(C)C)nc2cc(Br)ccc12 | 67.5%
5 | COc1ccc(/C=N/Nc2nc(N/N=C/c3ccc(OC)cc3O)nc(N3CCOCC3)n2)c(O)c1 | 63.1%
6 | COc1cccc2cc(-c3cc4ccccc4[nH]3)/c(=N\NC(=O)c3ccc(Cl)cc3)oc12 | -2.01% (active)
7 | N/C(=N\C(N)=N\c1nc2ccccc2s1)c1cccc(Br)c1 | 90.6%
8 | CC1(C)CC2=C3C=C[C@@H]4[C@@]5(C)CCC(=O)C(C)(C)[C@@H]5CC[C@@]4(C)[C@]3(C)CC[C@@]2(C(=O)O)CC1=O | 74.2%
9 | c1cc(OCCN2CCCCC2)ccc1CNc1ccc2nc(CCC3CCCCC3)[nH]c2c1 | 27.4%
10 | Oc1ccc(CCl)c2cccnc12 | 86.2%
11 | O=C(O)C(SC(C(=O)O)c1ccccc1)c1ccccc1 (stereo not given) | 106%
12 | Nc1nc2ccc3[nH]ncc3c2c2c1CCCC2 | -46.8% (active)
13 | Cc1ccc(/C=C2\Oc3ccc(O)c(O)c3C2=O)cc1 | 58.3%
14 | FC(F)(F)c1cc(CNc2nc(Cl)ncc2Br)cc(C(F)(F)F)c1 | 64.7%
15 | COc1cccc2c1C(=O)c1c(O)c3c(c(O)c1C2=O)CC(O)(/C(C)=N/NC(=O)CCCCC(=O)N/N=C(\C)C1(O)Cc2c(O)c4c(c(O)c2C(OC2CC(N)C(O)C(C)O2)C1)C(=O)c1c(OC)cccc1C4=O)CC3OC1CC(N)C(O)C(C)O1 (stereo not given) | -1.37% [5 µM] (active)
16 | CN(C)CCN(Cc1ccccc1)c1ccccc1 | 103%
17 | Cc1nn(-c2ccccc2)nc1C(=O)Nc1ccccc1C(=O)NCC1CC1 | 107% and 87.5%
18 | S=C(c1ccccc1)N1CCN(c2cccc(Cl)c2)CC1 | 105%
19 | Cc1cc(Cl)nc(NCc2cc(Nc3ccnc4cc(Cl)ccc34)ccc2F)n1 | 11.4%
20 | CNc1nc2c(s1)C(c1cccc(F)c1)CC(=O)N2 (stereo not given) | 98%

Row | Structure (SMILES) | growth
21 | O=C1/C(=C\c2ccc[nH]2)c2ccccc2N1c1ccccc1 | 0.806% (active)
22 | CCCc1cc(C(N)=S)ccn1 | 102%
23 | CNC(=O)Cc1nc(-c2cccc(NS(=O)(=O)c3c(F)cccc3F)c2F)c(-c2ccnc(Nc3ccccc3)n2)s1 | 104%
24 | C/C(=N\NC(=O)c1ccncc1)c1ccccc1O | 13.1% and 22.6%
25 | O=C(N/N=C/c1ccccc1O)c1ccccc1Nc1ccnc(C(F)(F)F)c1 | -18.4% (active)
26 | CC(C)(C)c1ccc(-c2nnc(-c3nc4ccccc4nc3Cl)o2)cc1 | 7.12% (active)
27 | CCCCN(CCCC)c1ccc(C(=O)O)cc1 | 101%
28 | COc1cc2c(c(OC)c1OC)-c1ccc(NNC(=S)N(Cc3cccc(C[N+](Cc4cccc(CNC56CC7CC(CC(C7)C5)C6)c4)(Cc4cccc(CNC56CC7CC(CC(C7)C5)C6)c4)Cc4cccc(CN(C(=S)NNc5ccc6c(cc5=O)[C@@H](NC(C)=O)CCc5cc(OC)c(OC)c(OC)c5-6)C56CC7CC(CC(C7)C5)C6)c4)c3)C34CC5CC(CC(C5)C3)C4)c(=O)cc1[C@@H](NC(C)=O)CC2 (stereo not given in full) | -52.7% (active)
29 | CCN(CC)CCn1c(=O)c2cc(OC)c(OC)cc2c2ccc3cc4c(cc3c21)OCO4 | -13.5% (active)
30 | COc1cc(-c2nn(-c3cccc(NC(=O)c4ccccc4)c3)cc2-c2ccncc2)ccc1Cl | -19.7% (active)
31 | COc1cc(C2C3=C(COC3=O)N(CCO)c3cc4c(cc32)CCC4)cc(OC)c1OC (stereo not given) | 0.574% (active)
32 | S=c1nc[nH]c2nc[nH]c12 | 6.65% [50 µM] (active)
33 | CCOc1nc(-c2ccccc2)cc2c(O)c(C(=O)O)[nH]c(=O)c12 | 96.2%
34 | N=c1c2cc(-c3ccccc3)oc2ncn1/N=C/c1ccccc1 | 53.7%
35 | O=C1c2ccccc2NC(c2cn(-c3ccccc3)nc2-c2cccs2)N1Cc1ccccc1 (stereo not given) | 95.4%
36 | Cn1cc(-c2cc3ncnc(Nc4ccc(CC(=O)Nc5cc(C(C)(C)C)on5)cc4)c3s2)cn1 | 31.5%
37 | CCOC(=O)c1ccc2c(c1)[n+](=O)c(C(=O)C1CCCS1)c(C(F)(F)F)n2[O-] (stereo not given) | -80.5% (active)
38 | C/C(=C(/c1ccc(Cl)cc1)c1ccc(OCCN2CCCC2)cc1)c1ccccc1 | 62.4%
39 | Cc1c(C)c([N+](=O)[O-])c(C)c([N+](=O)[O-])c1C | 97.6%
40 | COc1cc2c(cc1-c1c(C)noc1C)ncc1nc(CN3CCOCC3)n([C@H](C)COC(F)F)c12 | 29.6%

— PubChem BioAssay (NCI)
